FBA Mtb inh: inhibits M. tuberculosis FBA enzyme. P9WQA3. purified M. tuberculosis FBA, fluorescence read-out. inhibition, % at 1 µM. 360,000 tested, 2.3% active. AID 588726; in the data active = inhibition above about 27%;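 also: 0% = vehicle and 100% = reference inhibitor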
Target sequence (P9WQA3 whole entry, looked up): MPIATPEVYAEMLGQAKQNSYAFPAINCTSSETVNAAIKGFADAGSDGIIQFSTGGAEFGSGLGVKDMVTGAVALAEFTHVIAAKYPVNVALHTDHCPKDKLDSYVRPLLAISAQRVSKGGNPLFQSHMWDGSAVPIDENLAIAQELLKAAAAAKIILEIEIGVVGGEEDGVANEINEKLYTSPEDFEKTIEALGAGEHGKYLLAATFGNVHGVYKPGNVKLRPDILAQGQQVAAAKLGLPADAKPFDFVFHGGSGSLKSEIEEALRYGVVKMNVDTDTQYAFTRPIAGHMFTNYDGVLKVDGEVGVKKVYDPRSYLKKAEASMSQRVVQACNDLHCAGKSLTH
BH1578 lux ind: quorum light induction in luxS cqsA deficient V. cholerae; V. cholerae BH1578 lux reporter, luminescence, 6 h; activation, % at 18.7 µM; 350,000 tested, 0.16% active; in the data active = activation mostly above about 9.7%, no sharp cut-off
Mtb BioA inh: inhibitors of Mycobacterium tuberculosis BioA enzyme; purified M. tuberculosis BioA enzyme, plate reader; 360,000 tested, 0.096% active; AID 602481; inhibition, % at 9.99 µM; in the data active = inhibition above about 40%
GDH-TPI inh: inhibits GDH-TPI coupling enzymes, artifact for Mtb FBA screen; inhibition, % at 4.8 µM; GDH-TPI coupled enzyme counterscreen, NADH absorbance; AID 588335; 360,000 tested, 1.2% active; in the data active = inhibition above about 30%;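 also: 0% = DMSO wells and 100% = wells lacking the enzyme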
* = called active by the depositor; i = inactive; nt = no result shown; + = active, no number. In the library only some 3% were active in any assay of this set; here they are far more common.

SMILES | FBA Mtb inh | BH1578 lux ind | Mtb BioA inh | GDH-TPI inh
CO[C@H]1CN(C)C(=O)c2ccc(NC(=O)c3cnccn3)cc2OC[C@@H](C)N(C)C[C@@H]1C | nt | nt | -2 | nt
COc1ccc(/C=C/c2c(-c3ccc(OC)cc3)oc(=O)c3cc(OC)c(OC)cc23)cc1 | 11 | i | 2 | 18
Cc1c(C(=O)O)cccc1-c1ccc(/C=N/n2cnnc2)o1 | 3 | 0 | 1 | 31*
O=C(N/N=C/c1ccc([N+](=O)[O-])o1)c1cc(-c2cccc(Br)c2)nc2ccccc12 | -3 | i | -1 | 39*
CNC(=O)C[C@H]1CC[C@@H]2[C@@H](COc3ccc(NC(=O)c4cnccn4)cc3C(=O)N2C)O1 | nt | nt | 15 | nt
COc1c2ccoc2nc2c(OC)c(OCC(O)C(C)(C)O)ccc12 (centres undefined) | 146* | nt | 1 | 13
COc1cc(C=NNC(=O)c2ccc(NS(=O)(=O)c3cccs3)cc2)cc(Br)c1O | 1 | i | -3 | 52*
Cc1ccc(S(=O)(=O)Nc2cccc3c2O[C@H](CN(C)C(=O)Nc2ccc(F)cc2)[C@H](C)CN([C@H](C)CO)C3=O)cc1 | nt | nt | 0 | nt
CC(=O)CSc1nc2cc3c(cc2cc1C#N)OCCO3 | 3 | -1 | nt | 33*
CC(C)(C)C(=O)OC[N+](C)(C)CCOC(=O)C(O)(c1ccccc1)C1CCCC1 (centres undefined) | 1 | 0 | nt | -7
CCOC(=O)c1sc(C)c2c(=O)n(CC)nnc12 | 4 | i | nt | 32*
C[C@@H]1CN([C@H](C)CO)C(=O)Cc2cc(NC(=O)NC3CCCCC3)ccc2O[C@@H]1CN(C)S(C)(=O)=O | nt | nt | -1 | nt
CCOc1ccccc1CNC(=O)c1ccc2nc(N3CCOCC3)sc2c1 | 1 | 0 | 0 | -9
O=C(C[C@H]1C[C@H]2c3cc(NS(=O)(=O)c4ccc(F)cc4)ccc3O[C@H]2[C@H](CO)O1)N1CCOCC1 | nt | nt | -1 | nt
Cc1cc(=O)oc2cc(OCC(=O)NCc3ccncc3)ccc12 | 18 | i | -1 | -3
CC(=O)N1CCN(CC(O)COc2ccc(Br)cc2)CC1 (centres undefined) | -4 | i | 0 | -6
COc1ccc(S(=O)(=O)N2C[C@H](O)COC[C@H]3O[C@H](CC(=O)NCCCN(C)C)CC[C@@H]32)cc1 | nt | nt | 3 | nt
C=CCn1c(-c2cccs2)nc2nc3ccccc3nc21 | + | i | 3 | 25
CC1(C)CC(NC(=O)c2coc(=O)c(Br)c2)CC(C)(C)N1 | 60* | nt | -1 | 26
CSc1nc2sc3c(c2c(=O)n1C1CCCCC1)CCN(C)C3 | 0 | i | 5 | 0
O=c1[nH]c2ccccc2nc1-c1ccc(Cl)cc1 | 24 | i | -1 | 38*
CC1(C)CC(=O)C2=C(C1)NC(Nc1nc3ccccc3o1)=NC21CCCC1 | -5 | i | nt | 5
O=C(O)c1ccc(/C=N/NC(=O)c2cc3ccccc3cc2O)cc1 | -8 | i | 1 | 41*
Cc1c(C)c2c(OCC(=O)N3CCC(O)CC3)cc3c(c2oc1=O)CCC(C)(C)O3 | + | 0 | 0 | 31*
S=C1CCC(c2ccc(Br)cc2)=NN1c1ccccc1 | -1 | 0 | nt | 33*
SMILES | FBA Mtb inh | BH1578 lux ind | Mtb BioA inh | GDH-TPI inh
Cc1ccc(/C=N/NC(=O)c2ccc(Br)o2)s1 | -4 | 0 | nt | 31*
Cc1ccccc1NC(=O)/C(=C\c1cccs1)NC(=O)c1ccccc1 | 0 | 0 | -6 | 26
C[C@H]1CCCCO[C@H](CN(C)C(=O)Nc2ccc(C(F)(F)F)cc2)[C@@H](C)CN([C@@H](C)CO)C(=O)c2cc(NS(C)(=O)=O)ccc2O1 | nt | nt | 1 | nt
COc1ccc(C(=O)Nc2ccc(OC)c([N+](=O)[O-])c2)cc1Br | 1 | 29* | 22 | 5
Cn1c(O)c(N=NC(=O)CNC(=O)c2cccnc2)c2ccccc21 | 0 | 0 | 8 | 39*
CC(=O)N1CCN(C(=O)c2cc(-c3cccc4ccccc34)nc3ccccc23)CC1 | 6 | i | 1 | 6
COc1ccc(C2=Nn3c(nnc3-c3ccccn3)SC2)cc1OC | 0 | i | 4 | 35*
C[C@H](CO)N1C[C@H](C)[C@H](CN(C)C(=O)NC2CCCCC2)Oc2ccc(NC(=O)CCCCCC(=O)Nc3ccccc3N)cc2CC1=O | nt | nt | 5 | nt
Cc1cccc(/C=N/Nc2cc(N3CCOCC3)nc(N3CCOCC3)n2)c1 | -2 | 0 | nt | 30
CC(c1ccccc1)N1CCn2c(nc3cc(NS(C)(=O)=O)ccc32)C1 (centres undefined) | 6 | 0 | 16 | -1
Cc1ccc(-c2c(C#N)c(N)nc3c2CCCCC3)o1 | 12 | -1 | -1 | 24
Cc1ccc(C(=O)N/N=C/c2c[nH]c3ccccc23)o1 | -3 | 0 | 1 | 31*
CC(C)(C)c1ccc(-c2ncccc2O)cc1 | 170* | 0 | nt | 3

Assay outcomes from PubChem BioAssay.
